Source: PubChem BioAssay
Many of the other results were omitted from the sample, so hits are more common in it than they were.
Pf apPOL inh: Pf-apPOL DNA polymerase inhibition. AID 1794808. 210,000 compounds, 0.25% hits. Recombinant Pf-apPOL, molecular beacon fluorescence, 1.5 h. inhibition, % at 10 µM
mHTT-CaM PPI inh: mHTT-calmodulin interaction abrogation | AlphaScreen His-mHTT/GST-CaM binding, luminescence | inhibition, % at 15 µM | AID 1671202 | 190,000 compounds, 3.6% hits
Large screens that a line does not name were inactive; ! = a repeat was not active. Cut-off read from the data, not from the text of the source: active = inhibition above about 50%; inactive = the rest.

O=C1NN(c2cccc(Br)c2)C(=O)/C1=C/c1ccccc1	none
CN(C)S(=O)(=O)c1ccc(C(=O)Nc2ccc(F)c(Cl)c2)cc1	none
O=C(NCCc1ccc(F)cc1)C1CC(=O)N(CCc2c[nH]c3ccc(Cl)cc23)C1 (configuration not stated)	none
Cc1ccc(S(=O)(=O)NCC(C)NS(=O)(=O)c2ccc(C)cc2)cc1 (configuration not stated)	none
Cc1ccc(-c2nc(C)cc(OCC(=O)N3CCCC3)n2)cc1	none
Cc1ccc(N=Cc2cc(Cl)cc(Cl)c2O)c(O)c1	none
Cc1nc2c(C(=O)NC3CCCC3)cnn2c(C)c1Cc1cccc(Br)c1	none
CCN(Cc1ccccc1)S(=O)(=O)c1ccc(C(=O)Nc2nnc(CSC)o2)cc1	none
O=[N+]([O-])c1ccc(Nc2c[nH]c3ccccc23)cc1	mHTT-CaM PPI inh 89.0
Cc1[nH]c2c(c1C)C(=O)CC(C)(C)C2	mHTT-CaM PPI inh 68 (no result: Pf apPOL inh)
CCCC(CCC)C(=O)N1CCc2c(c(C(=O)NCc3ccc(F)cc3)nn2C)C1	mHTT-CaM PPI inh 77
O=C1Nc2ccccc2Oc2cc([N+](=O)[O-])cc(Oc3ccc(Cl)cc3)c21	mHTT-CaM PPI inh 51
COc1ccc(Cl)cc1NC(=O)CCN1CCN(C)CC1	Pf apPOL inh 55
CC(=O)N1CCC2(CC1)Nc1cccnc1NC2=NCc1ccccc1	none
O=C(CN1CCc2ccccc2C1C(=O)N1CCCC1)N1CCN(C2CCCCC2)CC1 (configuration not stated)	none
O=C(COC(=O)c1ccccc1C(=O)c1ccccc1)c1ccc(Cl)cc1	none (no result: mHTT-CaM PPI inh)
COc1ccc(NC(=O)c2ccccc2Cl)c(OC)c1	none
O=C1OCCN1C(=O)[C@H]1[C@H](c2ccccc2)C(c2ccccc2)=NN1c1ccccc1	none
CCOC(=O)c1ccc(Oc2coc3c(CN4CCCCC4)c(O)ccc3c2=O)cc1	none
COCCOc1nc2ccccc2nc1C	none
Cc1csc(NC(=O)c2cc3cc(Br)ccc3oc2=O)n1	none
COc1ccc(C(NC(=O)Cc2ccccc2)c2ccc3cccnc3c2O)cc1OC (configuration not stated)	Pf apPOL inh 87!, mHTT-CaM PPI inh 100
CCC(C)NC(=O)c1cnn2c1NC(c1ccc(OC)cc1)CC2C(F)(F)F (configuration not stated)	none
COc1ccccc1C(CC(=O)O)c1ccc2c(c1)OCO2 (configuration not stated)	none
CC(C)c1ccc(-c2nnc(N)s2)cc1	none
Fc1ccccc1Cn1nnc(-c2ccc3c(c2)OCO3)n1	none
Cc1ccc(NC(=O)C2CC(=O)N(CCc3c[nH]c4ccc(Cl)cc34)C2)cc1C (configuration not stated)	mHTT-CaM PPI inh 100
O=S(=O)(NC1Cc2ccccc2C1)c1cccc(Cl)c1	none (no result: mHTT-CaM PPI inh)
COCc1[nH]nc2c1C(c1c(F)cccc1Cl)C(C#N)=C(N)O2 (configuration not stated)	none
CC(=O)NC(c1ccccc1Cl)c1cc(Cl)c2cccnc2c1O (configuration not stated)	mHTT-CaM PPI inh 95.0
COc1cc(Cl)cc(/C=C2\C(=O)NN(c3cccc(Cl)c3)C2=O)c1O	mHTT-CaM PPI inh 58
CC(Oc1cccc2cccnc12)C(=O)O (configuration not stated)	none
COc1ccc(C(CC(=O)N2CCCC2)c2c[nH]c3ccccc23)cc1 (configuration not stated)	mHTT-CaM PPI inh 91
Nc1ccc2[nH]c3c(c2c1)CCCC3	mHTT-CaM PPI inh 68 (no result: Pf apPOL inh)
O=C(NC(Nc1cccc2cccnc12)C(Cl)(Cl)Cl)c1ccc(Br)cc1 (configuration not stated)	none
CC(=O)c1ccc(NC(=O)COc2cc(C)c(Br)c(C)c2)cc1	none
CCOc1nccnc1NC1CCN(S(C)(=O)=O)CC1	none
Cc1ccc(O)c(C2NC(=O)c3c(sc(C)c3C)N2)c1 (configuration not stated)	mHTT-CaM PPI inh 72
CCOc1cc(/C=C2\C(=O)ON=C2C)cc(Cl)c1OCc1ccc(C)cc1	mHTT-CaM PPI inh 71
COc1ccccc1[C@@H]1C(c2cccc(Cl)c2)=NN(c2ccccc2)[C@H]1C(=O)N1CCOC1=O	none
CCCOc1ccc(C2C(=O)N(C3CCCCCC3)CC(=O)N2C2CC2)cc1OC (configuration not stated)	none
Cc1ccc(C2=NN(C(=O)c3ccccc3)C(c3cccc([N+](=O)[O-])c3)C2)cc1 (configuration not stated)	none
O=C(c1cc2c(s1)CN(C1CC1)C2)N1CCCCC1	none
CC1CCN(c2nc3c([nH]2)c(=O)n(C)c(=O)n3C)CC1	none
CCCC(C)C(=O)Nc1ccc(Br)cc1 (configuration not stated)	none
Cc1ccc(C2C3=C(NCCN=C3c3ccccc3)C(=O)N2c2ccccc2)cc1 (configuration not stated)	mHTT-CaM PPI inh 80
CCn1ccc2sc(C)c(C(=O)NCc3c(C)cc(C)cc3C)c2c1=O	none
Cc1ccc(-c2ncccc2O)cc1	none
Cc1ccc(C(=O)N2CCC(n3c(-c4ccoc4)nc4cccnc43)C2)cc1F (configuration not stated)	none
C=CCc1ccccc1OCC(O)CN1CCN(c2ccc(OC)cc2)CC1 (configuration not stated)	mHTT-CaM PPI inh 54!
Cc1cc(=O)[nH]c(C(C)C)n1	none (no result: Pf apPOL inh)
CC1=NN(C(=O)C(F)(F)F)C(O)(c2cccc(Br)c2)C1 (configuration not stated)	none
Cc1[nH]c2ccccc2c1SCCNC(=O)C(C)(C)Oc1ccc(Cl)cc1	mHTT-CaM PPI inh 98
COc1cc(C=Nc2ccc(C)cc2O)ccc1O	mHTT-CaM PPI inh 77
Cc1cccc(OCC(=O)Nc2ccc(-c3nc4ncccc4o3)cc2)c1C	mHTT-CaM PPI inh 75
O=C(c1ccc(Br)cc1)N1CCC(Cc2nnc(-c3ccccc3)o2)CC1	none
O=C1C(=O)N(Cc2ccc(Cl)c(Cl)c2)c2ccc(Br)cc21	mHTT-CaM PPI inh 100.0
O=C(Nc1ccc(Br)cc1F)N1CC2CCCN2c2ccccc21 (configuration not stated)	none
Cc1ccc(C(=O)N2CCN(c3nc(CN4CCCC4)cs3)CC2)s1	none
COc1ccccc1NC(=O)C1CC(Cl)=CCC1C(=O)O (configuration not stated)	none
O=C(c1cccs1)N1CCC(c2nc(-c3ccc(F)cc3)n[nH]2)CC1	none
O=C(Nc1cccc(-c2ccc3nnc(-c4cccnc4)n3n2)c1)c1ccc(F)cc1F	mHTT-CaM PPI inh 80
Cc1cc(Br)ccc1SCC(=O)O	none
COc1ccc(OC)c(C=C2Oc3c(ccc(O)c3CN3CCCC3)C2=O)c1	none
CCCn1cc2c3c(cccc31)CN(C(=O)c1ccccc1OC)CC2	mHTT-CaM PPI inh 58
c1ccc(CNc2ccc3cn[nH]c3c2)cc1	mHTT-CaM PPI inh 82
Cc1cc(O)c2c(c1)C(=O)c1cc(O)cc(O)c1C2=O	none (no result: mHTT-CaM PPI inh)
Cc1ccc(C(=O)Nc2ccc(N3CCCC3)cc2)cc1C	none
COc1ccc(-c2nnc(NC(=O)c3c(C)cnn3C)o2)cc1	none
